HIV RNase H inh-1 = inhibitors of HIV-1 reverse transcriptase RNase H. RT-RNase H RNA/DNA duplex cleavage, fluorescence. inhibition, % at 10 µM. AID 565. P04585. 65,000 tested, 1.9% active; in the data active = inhibition above about 50%
HIV RNase H inh-2 = confirmation of HIV-1 reverse transcriptase RNase H inhibitors; 1,000 tested, 39% active; Recombinant RT RNase H, fluorescent RNA/DNA duplex cleavage; inhibition, % at 10 µM; shares compounds with HIV RNase H inh-1; AID 651; in the data active = inhibition above about 48%; inconclusive = no clear call, values can overlap the other calls
Hits are given with their value; i = inactive; ? = inconclusive. Shown is part of a subset that was picked to be rich in hits.

SMILES | HIV RNase H inh-1 | others
COc1ccc(C2SCC(=O)Nc3c2c(=O)[nH]n3C2CCCCCC2)cc1OC (stereo not given) | i
CCOc1ccc(C2c3c(oc4ccccc4c3=O)C(=O)N2c2ccccn2)cc1OC (stereo not given) | i
O=C(CSc1nnc2sc3ccccc3n12)c1ccco1 | i
Cc1nnc(NC(=O)C2CCCO2)s1 (stereo not given) | i
COC(=O)C(CCCCNC(=O)OCc1ccccc1)NC(=O)CN (stereo not given) | i
CC1(C)Cc2c(C#N)c(N3CCCC3)nc(-c3ccco3)c2CO1 | i
O=C(CSc1ncnc2c1nnn2-c1ccc(F)cc1)N1CCN(c2ccccc2)CC1 | i
Nc1c(C(=O)N2CCOCC2)sc(=S)n1-c1ccccc1 | 95 | HIV RNase H inh-2=65
CCOC(=O)c1cc2sc(C)cc2n1CC(=O)Nc1ccc2c(c1)OCCO2 | 58 | HIV RNase H inh-2=?
O=C(O)c1cc2ccccc2n1-c1ccccc1 | i
O=C(COn1nnc2ccc(Cl)cc21)NCc1ccccc1 | i
COc1cccc(N(C(=O)CNC(=O)c2ccco2)C(C(=O)NC2CCCCC2)c2ccncc2)c1 (stereo not given) | i
Cn1c(C(=O)NCc2ccccn2)cc2c(=O)n(C)c3ccccc3c21 | i
CCn1c(N)c(C(=O)NC2CCCCC2)sc1=S | i
O=C(Nc1ccccc1C(=O)NCc1ccco1)c1ccccc1 | i
O=c1[nH]c2cc3c(cc2cc1CN(Cc1ccccc1)Cc1nnnn1Cc1ccco1)OCCO3 | i
Cc1nc2ccc(S(=O)(=O)Nc3ccccc3C)cc2s1 | i
C=CCn1c(SCC(=O)NCCOC)nc2scc(-c3ccco3)c2c1=O | i
Cc1ccc(CSc2nc3c(c(=O)[nH]2)C(c2ccncc2)C2=C(CCCC2=O)N3)cc1 (stereo not given) | 59 | HIV RNase H inh-2=i
CC(C)(C)NS(=O)(=O)c1cccc(S(=O)(=O)c2cccc(S(=O)(=O)NC(C)(C)C)c2)c1 | i
CCOC(=O)CNC(=O)Cn1cnc2ccc(S(=O)(=O)N3CCC(C)CC3)cc2c1=O | i
O=C(Cc1ccccc1)N[C@H](c1ccccc1)P(=O)(O)CO | i
CCOC(=O)N1CCC(N2C(=O)c3ccccc3C2=O)CC1 | i
CN1CCN(Cc2ccc(-c3ccc(Cl)cc3)o2)CC1 | i
COc1ccc(Cl)cc1N1C(=O)C2CCCN2C1c1ccc(F)cc1 (stereo not given) | i
SMILES | HIV RNase H inh-1 | others
CCCn1c(SCC(=O)N2CCN(S(=O)(=O)c3ccc(Cl)cc3)CC2)n[nH]c1=O | i
CCOc1ccccc1N1CCN(C(=O)c2cc(C)oc2C)CC1 | i
Cc1cc(C)c2c(=O)n(CC(=O)N3CCC(N4CCCCC4)CC3)sc2n1 | 83.4 | HIV RNase H inh-2=58.3
O=C(NCc1ccco1)c1cc2ccccc2o1 | i
Cc1ccc(CSc2nc3c(c(=O)[nH]2)CCC3)cc1 | i
Cn1nnnc1SCCNC/C=C/c1ccccc1 | i
CS(=O)(=O)N(CCc1ccccc1)CC(=O)NCc1cccnc1 | i
Cc1c(OC(=O)CNC(=O)OC(C)(C)C)ccc2c3c(c(=O)oc12)CCC3 | i
CCC(c1c(C)[nH]oc1=O)c1c(C)[nH]oc1=O | i
CCOc1ccc(OCC)c(NC(=O)C2CCN(c3ncccn3)CC2)c1 | i
Cc1ccc(-c2nc3ccccc3o2)cc1NC(=O)c1ccc2c(c1)OCO2 | 62 | HIV RNase H inh-2=i
Cc1cc(C)cc(N(CC(=O)NCc2ccco2)S(=O)(=O)c2c(C)noc2C)c1 | i
COc1cccc(-c2noc(C3CCCN(S(=O)(=O)c4cccc(Cl)c4C)C3)n2)c1 (stereo not given) | i
COc1ccc(CCn2c(=N)c(C#N)cc3c(=O)n4ccccc4nc32)cc1 | 55 | HIV RNase H inh-2=i
CCOC(=O)C1=C(C)N=C2SC(C)C(=O)N2C1c1ccc(OCC)c(OCC)c1 (stereo not given) | i
C=CCSc1nc2c(cnn2-c2ccc(C)c(C)c2)c(=O)[nH]1 | 58 | HIV RNase H inh-2=59
CCOC(=O)CSc1nc(C2CC2)nc2ccccc12 | i
O=C(CN1CCC(O)(c2ccccc2F)CC1)NCCc1c[nH]c2ccccc12 | i
Cc1csc(NC(=O)c2c(O)c3cccc4c3n(c2=O)CCC4)n1 | i
CNC(=O)c1[nH]cnc1C(=O)Nc1cccc(OC)c1 | i
CC(C)(C)OC(=O)N1CCN(c2ccc(NC(=O)c3cc4ccccc4oc3=O)cc2)CC1 | i
CC1CC(C)CN(CCCNC(=O)C2CCC(=O)N2C2CCCC2)C1 (stereo not given) | i
COc1ccc(CCn2c(-c3ccco3)nc3oc4ccccc4c(=O)c3c2=O)cc1 | i
CCN(CC(=O)NC)S(=O)(=O)c1ccc(Br)cc1 | i
Cc1nn(-c2ccccc2)c2[nH]c(=O)c(CNCc3ccc4c(c3)OCO4)cc12 | i
SMILES | HIV RNase H inh-1 | others
Cc1cc2nc(-c3ccc(SCC(=O)N4CCN(C(=O)c5ccco5)CC4)nc3)[nH]c2cc1C | 74 | HIV RNase H inh-2=i
CN1CCCC(C(=O)C(C#N)c2ccccc2)C1 (stereo not given) | i
COCCN1C(=O)c2oc3cc(C)c(C)cc3c(=O)c2C1c1ccc(O)cc1 (stereo not given) | i
O=C(NCc1ccccc1)c1n[nH]nc1-c1ccccc1O | i
COC(=O)c1cc(Cl)c(NS(=O)(=O)c2ccccc2)cc1OC | i
Cc1cc(C(=O)N2CCOCC2)n(-c2ccccc2)n1 | i
CCOc1ccc(C2CC(=O)NC3=C2C(=O)CCC3)cc1Cl (stereo not given) | i
COC(=O)c1ccc(Oc2nc3ccccc3n3c(C)nnc23)cc1 | i
CCOCCCn1c(=N)c(C(N)=S)cc2c(=O)n3cccc(C)c3nc21 | i
Cn1cc(C2NC(=O)c3c(sc4c3CCCC4)N2)c2ccccc21 (stereo not given) | 69 | HIV RNase H inh-2=?
COc1ccc(OC)c(S(=O)(=O)Nc2ccc(O)c(Sc3ncn[nH]3)c2)c1 | 94 | HIV RNase H inh-2=60
COc1c(Cl)cc(-c2noc(C)c2C(=O)NC(C)C)cc1Cl | i
COc1cccc(C2=NOC(C(=O)NC3CCCCC3)C2)c1 (stereo not given) | i
CCOc1ccc(N(CC(=O)N2CCc3ccccc32)S(=O)(=O)c2c(C)noc2C)cc1 | i
CCCc1[nH][nH]c(=O)c1C(c1ccccc1)C(C#N)C#N (stereo not given) | i
CCCCCCNC(=O)c1c(N)n(/N=C/c2ccco2)c2nc3ccccc3nc12 | 71 | HIV RNase H inh-2=88
CCOc1ccc(N2C(=O)CC(Sc3nccc(C)n3)C2=O)cc1 (stereo not given) | i
Cn1c(=O)c2sccc2n2c(CCCC(=O)NCc3ccc4c(c3)OCO4)nnc12 | i
Cc1cccc(N2CCN(C(=O)Cn3sc4nc(C)cc(C)c4c3=O)CC2C)c1 (stereo not given) | 93 | HIV RNase H inh-2=56
CCOCCn1c(SCc2ccccc2)nc2c1c(=O)[nH]c(=O)n2C | i
CCOC(=O)c1c(C)n(C)c2ccc(O)c(CN3CCN(C)CC3)c12 | i
COc1cccc(N2C(=O)CC(N3CCC(C(N)=O)(N4CCCCC4)CC3)C2=O)c1 (stereo not given) | i
O=C(C1CCN(S(=O)(=O)c2cccs2)CC1)N1CCc2ccccc2C1 | i
O=C(CNC(=O)c1cccs1)NCCN1CCN(c2ccccc2F)CC1 | i
Cc1ccc(CNC(=O)c2cc3c(=O)n(C)c4ccccc4c3n2C)o1 | i
CCCNCC(O)COc1ccccc1C(=O)CCc1ccccc1 (stereo not given) | i
Cc1nc2sc(C(c3ccccc3)N3CCN(CCO)CC3)c(O)n2n1 (stereo not given) | i

Assay outcomes (PubChem)
